Reference: PubChem BioAssay AID463218 (Sanford-Burnham Center for Chemical Genomics, 2010)
Among all 4,400 compounds or so, about 3,700 (84%) were called active. The set was probably picked from earlier hits. Only a sample is shown. A number with no mark means an inactive call.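 How the source made its calls: active means inhibition above about 39% in either of two replicate wells at 20 µM (limit read from the data); inactive means the rest.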

Assay: growth inhibition of tim23-1 ts yeast, retest – luminescence, single concentration, confirmation (AID 463218);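 further: temperature-sensitive tim23-1 mutant grown at 25 °C; 0% = DMSO wells with yeast and 100% = medium wells without yeast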
Settings: S. cerevisiae tim23-1 growth, BacTiter-Glo luminescence, 24 h; at 20 µM; hits give high values
In the case of `COc1ccc(C(=O)O/N=C(\N)Cc2ccc(Cl)cc2Cl)cc1OC`, the inhibition is reported as 52.8% (active).
For `Cc1ccc(S(=O)(=O)NC2CCCCCC2)cc1`, the inhibition was 37% (active).
In the case of `COc1ccc2nc(NC(=O)NC3CCCCC3)sc2c1`, the inhibition is reported as 53.1% (active).
In the case of `CCCCC(CC)CNC(=O)C(=O)C1C(=O)Nc2ccccc21` (stereo not given), the inhibition is reported as 41.6% (active).
For `Cc1cc(C)c(S(=O)(=O)c2ccccc2)c(OC(=O)c2c(F)cccc2Cl)n1`, the inhibition was 61.8% (active).
For `S=C(NCCCc1ccccc1)Nc1ccc(Br)cc1`, the inhibition was 54.3% (active).
For `Cc1ccc(Oc2nc(-c3ccccn3)nc3ccccc23)cc1`, the inhibition was 46.1% (active).
`CCCNc1ncnc2sc(C)c(C)c12` showed an inhibition of 27.9%.
In the case of `C/C(=N/NC(=O)c1cc(Cl)ccc1O)C12CC3CC(CC(C3)C1)C2`, the inhibition is reported as 59.9% (active).
In the case of `COc1cccc(-c2sc3ccc(OC)cc3c2-c2ccc(OCCN3CCCCC3)cc2)c1`, the inhibition is reported as 23.4%.
For `O=C(/C=C/c1ccc(Cl)c([N+](=O)[O-])c1)c1cccnc1`, the inhibition was 73.4% (active).
With `CCc1ccc(C(=O)NC(=S)Nc2ccccc2N2CCOCC2)cc1` the inhibition was 49.2% (active).
With `Cc1cccc(C)c1N1C(=O)CN(Cc2ccccc2)C1=S` the inhibition was 44.8% (active).
In the case of `Cc1ccccc1OCC(=O)Nc1ccc(N2CCN(C(=O)C(C)C)CC2)c(Cl)c1`, the inhibition is reported as 76.3% (active).
For `O=C(NCc1ccc2c(c1)OCO2)c1c(O)nc2sccn2c1=O`, the inhibition was 66.3% (active).
For `O=C(Oc1c(-c2ccco2)oc2ccccc2c1=O)c1cccnc1`, the inhibition was 67.5% (active).
With `O=C(CNC(=O)OCc1ccccc1)Oc1cc2oc(=O)cc(-c3ccccc3)c2cc1Cl` the inhibition was 31.1%.
Molecule `O=C(/C=C/Sc1ncn[nH]1)c1ccc(Cl)cc1` has an inhibition of 20.5%.
For `Nc1ccccc1SC(C[N+](=O)[O-])c1ccccc1` (stereo not given), the inhibition was 89.4% (active).
In the case of `O=C(N[C@H]1C/C=C\C(c2cccc(F)c2)N(Cc2ccccc2)C(=O)C1)OCC1c2ccccc2-c2ccccc21` (stereo not given in full), the inhibition is reported as 40% (active).
With `CCOC(=O)C1=C(C)N=c2s/c(=C\C(=O)OC)c(=O)n2C1c1ccc(OC)cc1` (stereo not given) the inhibition was 55.2% (active).
With `CC(=O)N1N=C(c2ccncc2)OC1(Cc1ccccc1)Cc1ccccc1` the inhibition was 49.8% (active).
With `N/C(=N\OC(=O)CCc1ccccc1)c1ccc(Cl)cc1` the inhibition was 67.7% (active).
`Cc1cccc(-c2nc(Nc3ccc(O)cc3)c3ccccc3n2)c1` gave an inhibition of -19.6%.
In the case of `COc1ccc2c(c1)C(NS(=O)(=O)OCC(Cl)(Cl)Cl)CCC2` (stereo not given), the inhibition is reported as 52.8% (active).
For `CCc1ccccc1NC(=O)CN(c1ccc(OC)cc1OC)S(=O)(=O)c1ccccc1[N+](=O)[O-]`, the inhibition was 32.9%.
With `COc1cc(/C=C2/C(=O)ON=C2C)ccc1OCc1cccc(F)c1` the inhibition was 53.9% (active).
With `CN(C(=O)CC(NC(=O)c1ccccc1)(c1ccccc1)c1ccccc1)c1ccccc1` the inhibition was 44.1% (active).
`Cc1cccc(NC(=O)c2nc(S(=O)(=O)Cc3ccccc3)ncc2Cl)c1` gave an inhibition of -88.7%.
For `COc1ccc(C(C[N+](=O)[O-])n2nc(C)cc2C)cc1` (stereo not given), the inhibition was 62% (active).
With `O=C(Nc1ccccc1)c1ccc2c(c1)OCCCO2` the inhibition was 31.9%.
With `Cc1oc2c(c1C(=O)N1CCOCC1)C(=O)c1ccccc1C2=O` the inhibition was 59.5% (active).
For `COc1cc([N+](=O)[O-])ccc1NC(=O)COC(=O)CCOc1ccc(C)cc1`, the inhibition was 64.7% (active).
With `O=C(NC(=S)NC1CCCCC1)c1ccc(Cl)cc1` the inhibition was 53.2% (active).
For `Cc1ccc2cc3cc(C(=O)N4CCCCCC4)oc3nc2c1`, the inhibition was 56% (active).
In the case of `COc1ccc(Nc2nc(N)nc(CSC(=S)N3CCC(C)CC3)n2)cc1`, the inhibition is reported as 49.7% (active).
In the case of `Cc1cc(C)nc(S/C=C/C(=O)c2ccccc2)n1`, the inhibition is reported as 87.6% (active).
In the case of `Cc1cccc(Oc2c([N+](=O)[O-])c(=O)n(C)c3ccccc23)c1`, the inhibition is reported as 59.6% (active).
In the case of `CCc1ccc2c(c1)C1(NN=C(c3ccccc3)S1)C(=O)N2` (stereo not given), the inhibition is reported as 53.2% (active).
With `CC(C)(C)c1ccc(Oc2ccc(N)cc2)cc1` the inhibition was 51.7% (active).
`CCc1nnc(NS(=O)(=O)c2ccc(NC(=S)NC(=O)/C=C/c3cccs3)cc2)s1` gave an inhibition of 25.8%.
In the case of `O=C(Nc1ccccc1)c1nnsc1S(=O)(=O)c1ccc(Cl)cc1`, the inhibition is reported as 93% (active).
In the case of `COc1cc(/C=C2/C(=O)ON=C2C)ccc1OCc1ccccc1F`, the inhibition is reported as 55.5% (active).
In the case of `O=[N+]([O-])c1ccc2c(c1)Nc1nc3ccccc3nc1N2`, the inhibition is reported as 48.9% (active).
In the case of `O=c1c2ccccc2[nH]c(=S)n1CCN1CCC(=C(c2ccc(F)cc2)c2ccc(F)cc2)CC1`, the inhibition is reported as 41.8% (active).
In the case of `CN(C)/N=C/c1cn(-c2ccccc2)nc1-c1cccnc1`, the inhibition is reported as 43% (active).
In the case of `O=C(NC(=S)Nc1cccc2c(O)cccc12)c1cccc(Br)c1`, the inhibition is reported as 23.2%.
In the case of `O=C1c2cccc3c([N+](=O)[O-])ccc(c23)C(=O)N1CC1CCCO1` (stereo not given), the inhibition is reported as 86.2% (active).
In the case of `CCOc1ccc(C(c2c(C)[nH][nH]c2=O)c2c(C)[nH][nH]c2=O)cc1OCC`, the inhibition is reported as 41.6% (active).
In the case of `CC(C)Cn1c(N)c(C(=O)NCc2cccs2)c2nc3ccccc3nc21`, the inhibition is reported as 46.1% (active).
For `Clc1ccc(Nc2nc(-c3cccs3)cs2)nc1`, the inhibition was 68.5% (active).
`Cc1cccc(Nc2nc(-c3ccccc3)cs2)n1` showed an inhibition of 23.9%.
With `O=c1ccc2c(-c3ccccc3S(=O)(=O)O)c3ccc(O)c(O)c3oc-2c1O` the inhibition was 43.4% (active).
For `CCc1ccc2oc(-c3ccc(N)cc3)nc2c1`, the inhibition was 58.8% (active).
With `O=C(c1cc(-c2ccc(O)cc2)on1)N1CCCc2ccccc21` the inhibition was 50.6% (active).
With `CCOc1ccc(NC(=O)CCC(=O)N/N=C/c2ccc([N+](=O)[O-])s2)cc1` the inhibition was 76.9% (active).
For `COc1ccc(/C(N)=N/OC(=O)CCCc2ccccc2)cc1`, the inhibition was 41.2% (active).
Work on `CCCc1c(C(=O)Nc2ccc(F)cc2)cnn1-c1ccccc1` yielded an inhibition of 30.4%.
In the case of `Cc1cc(N)n2nc(-c3ccc(C(C)(C)C)cc3)cc2n1`, the inhibition is reported as 72.7% (active).
In the case of `N/C(Cc1ccc([N+](=O)[O-])cc1)=N\OC(=O)C1CCCCC1`, the inhibition is reported as 64.3% (active).
In the case of `O=C(Nc1cccc(F)c1)NC1CCCCCCC1`, the inhibition is reported as 39.9% (active).
For `COc1ccc(-c2nc3cc(C)ccn3c2NC2CCCCC2)cc1SC1CCCCC1`, the inhibition was 48.6% (active).
In the case of `Cn1c(=O)c(C(=O)Nc2ncccn2)c(O)c2ccccc21`, the inhibition is reported as 53.4% (active).
In the case of `CNC(=O)/C(C#N)=C/c1c(F)cccc1Cl`, the inhibition is reported as 71.8% (active).
Work on `Cc1cc2ncn(CCCCOc3ccccc3)c2cc1C` yielded an inhibition of 27.3%.
In the case of `O=C1NC(Nc2nc3ccccc3s2)(C(F)(F)F)C(=O)N1C1CCCCC1` (stereo not given), the inhibition is reported as 63.5% (active).
With `C=CCNC(=O)c1ccc2c3n(nc2c1)-c1ccc(C)cc1CO3` the inhibition was 75.2% (active).
In the case of `O=[N+]([O-])c1ccc(C=Nc2ccc(Cl)cc2Cl)s1`, the inhibition is reported as 77.5% (active).
In the case of `O=C1C=C(c2cccc(Cl)c2O)C[C@@H](c2ccc(F)cc2)C1`, the inhibition is reported as 51.5% (active).
In the case of `CC1CC2=C(CC1/C=N/NC(N)=S)C(C)(C)CCC2` (stereo not given), the inhibition is reported as 43.6% (active).
In the case of `O=C(N/N=C/C=C/c1ccco1)c1cccs1`, the inhibition is reported as 68.9% (active).
With `Cc1ccccc1NCC(=O)N/N=C\c1ccc([N+](=O)[O-])s1` the inhibition was 79.3% (active).
For `Cc1ccc2nc(Nc3ccccc3)cc(C)c2c1`, the inhibition was 43.1% (active).
With `COc1ccc(C(=O)Nc2ccccc2C(=O)N/N=C/c2ccc(O)c(OC)c2)cc1` the inhibition was 98.3% (active).
In the case of `O=C(CC(O)(C(F)(F)F)C(F)(F)F)Nc1ccc(Cl)c(Cl)c1`, the inhibition is reported as 92.1% (active).
With `COC(C/C=C/C(=O)[C@@H](C)OCc1ccccc1)OC` the inhibition was 55.2% (active).
In the case of `Cc1nc2sc(C(=O)c3ccccc3)c(N)c2c2c1CCCC2`, the inhibition is reported as 54.4% (active).
In the case of `O=C1Oc2ccccc2C(=O)/C1=C/c1ccccc1O`, the inhibition is reported as 89% (active).
With `O=C(NC(Nc1nc2ccc([N+](=O)[O-])cc2s1)(C(F)(F)F)C(F)(F)F)c1ccccc1` the inhibition was 87.3% (active).
With `O=C1Nc2ccccc2/C1=C/c1ccnc2ccccc12` the inhibition was 56.8% (active).
With `Cc1cc(Nc2ccccc2)n(C(=O)c2ccc(N)cc2)n1` the inhibition was 55.7% (active).
With `Oc1ccc2ccccc2c1C=Nc1ccccc1` the inhibition was 65.5% (active).
For `c1ccc2cc(CCCc3cc4ccccc4cn3)ncc2c1`, the inhibition was 40.3% (active).
For `CC(=O)Oc1ccc2c(c1)C(=O)c1ccccc1C2=O`, the inhibition was 68.2% (active).
For `COc1cc(/C=C(\C#N)c2nc3ccccc3[nH]2)ccc1O`, the inhibition was 54.2% (active).
For `O=C1c2ccccc2S(=O)(=O)N1CC(O)Cn1c2ccccc2c2ccccc21` (stereo not given), the inhibition was 90.8% (active).
For `O=c1oc(-c2ccccc2NS(=O)(=O)c2ccc(Cl)cc2)nc2ccccc12`, the inhibition was 56% (active).
With `CCOc1ccccc1/C=c1\sc2nc(-c3ccco3)nn2c1=O` the inhibition was 56.6% (active).
Molecule `CC1(C)C=Cc2c(ccc3c2OC[C@@H](c2ccc(O)cc2O)C3)O1` has an inhibition of 29.5%.
For `Cc1cc(Nc2ccc(Br)cc2)nc2ccccc12`, the inhibition was 68.2% (active).
With `CCC(C)c1ccc(NC(=O)COC(=O)C2CCCC2)cc1` (stereo not given) the inhibition was 49.4% (active).
In the case of `O=[N+]([O-])c1ccc(N=Cc2c(O)ccc3ccccc23)cc1`, the inhibition is reported as 61.4% (active).
With `COc1ccc(NC(=O)/C(Cl)=C(/Cl)S(=O)Cc2ccc(C)cc2)cn1` (stereo not given) the inhibition was 27.6%.
With `FC(F)(F)c1cccc(Nc2ncnc3ccccc23)c1` the inhibition was 29%.
For `Cc1nn(Cc2ccc(Cl)c(Cl)c2)c(C)c1NC(=O)c1cc(C2CC2)on1`, the inhibition was 59.7% (active).
With `COc1cc(SC)ccc1C(=O)Nc1nc(C)cs1` the inhibition was 57.5% (active).
For `COc1ccc(CNC(=O)/C(C#N)=C/c2cccc(OC)c2OC)cc1`, the inhibition was 76.6% (active).
In the case of `O=C(N/N=C\c1cccc(Br)c1)c1ccccc1-n1cccc1`, the inhibition is reported as 50.8% (active).
With `COc1cc(NC(=O)c2cccs2)ccc1NC(=O)c1ccccc1Cl` the inhibition was 42.2% (active).
For `CC1CCCC(C)N1C(=O)CN1CCN(c2nc(-c3ccc(F)cc3)cs2)CC1` (stereo not given), the inhibition was 54.5% (active).
